Assay results: PubChem BioAssay (NCI)
Compounds without any hit were thinned out: in the full panel of roughly 79,000, 15% have a hit. Rule as the data show it: active = growth inhibition above about 70%; inactive = the rest.

Tests used:
[1] = NCI Yeast Anticancer Drug Screen. Data for the rad50 strain (AID 155);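 also: 0% = growth of vehicle-only cultures of the same strain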; conditions: S. cerevisiae rad50 strain growth inhibition; at 50.0 µM; stronger effect = higher value
In short: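 Growth of the mutant yeast was measured after compound exposure and referenced to vehicle-treated cultures.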

[2] = NCI Yeast Anticancer Drug Screen. Data for the mec2-1 strain (AID 157); conditions: S. cerevisiae mec2-1 strain, at 50.0 µM, stronger effect = higher value
In short: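 Cells of the genetically defined mec2-1 yeast strain are incubated with test compound. Inhibition of growth is calculated against vehicle-treated controls.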

[3] = NCI Yeast Anticancer Drug Screen. Data for the sgs1 mgt1 strain (AID 161);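 also: 0% = growth of cultures given vehicle only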; conditions: S. cerevisiae sgs1 mgt1 strain, at 50.0 µM, stronger effect = higher value
In short: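 Test agents were incubated with a DNA-repair-mutant yeast strain. Growth was then read and compared against vehicle-treated controls.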

[4] = NCI Yeast Anticancer Drug Screen. Data for the cln2 rad14 strain (AID 165);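 also: 0% = growth equal to vehicle treated cultures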; conditions: S. cerevisiae cln2 rad14 strain, at 50.0 µM, stronger effect = higher value
In short: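 The screen exposed genetically defined yeast (cln2 rad14) to test compounds and scored growth inhibition relative to vehicle-treated controls.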

[5] = NCI Yeast Anticancer Drug Screen. Data for the bub3 strain (AID 167); conditions: S. cerevisiae bub3 mutant strain, at 50.0 µM, stronger effect = higher value
In short: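 Whole-cell yeast assay. The mutant strain was incubated with compounds, and growth inhibition was determined by comparison with vehicle-treated cells.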

[6] = NCI Yeast Anticancer Drug Screen. Data for the mlh1 rad18 strain (AID 175); conditions: S. cerevisiae mlh1 rad18 strain growth inhibition; at 50.0 µM; stronger effect = higher value
In short: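 Compound-treated yeast growth, normalised to vehicle controls. Strain bears defined DNA repair mutations.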

Measured: growth inhibition

CCC(COC(=O)C(c1ccccc1)c1ccccc1)NC1CCCCC1 (stereo unspecified)
inactive: [1] 27.4% | [2] 14.3% | [3] 44.8% | [4] 14.8% | [5] 6.45% | [6] 27.6%

Cc1cc(CSCCc2nc3ccccc3[nH]2)c(O)c(CSCCc2nc3ccccc3[nH]2)c1
inactive: [1] 15.1% | [2] 3.8% | [3] 5.55% | [4] -42% | [5] -6.65% | [6] 14.4%

CCOC(=O)Nc1cc([N+](C)(C)C)ccc1OCCOc1ccc([N+](C)(C)C)cc1
inactive: [1] -0.4% | [2] 5.35% | [3] -8.4% | [4] -8.8% | [5] -1.65% | [6] 28.6%

NC(=NC1CCCCC1)/N=C(/N)Nc1ccc(Cl)cc1
inactive: [1] 26.8% | [2] 0.2% | [3] 5% | [4] -29.6% | [5] 4.7% | [6] 14.4%

C=C1c2nc3ccccc3n2C=C(c2ccccc2)N1c1ccc([N+](=O)[O-])cc1
inactive: [1] 8.05% | [2] 41.6% | [3] 3.75% | [4] 13.6% | [5] 22.4% | [6] 27.9%

Cc1cccc(C)c1NC(=O)C(Cl)(Cl)Sc1ccc(Cl)cc1Cl
inactive: [1] 0.3% | [2] -34.9% | [3] 5.9% | [4] 8.65% | [5] -5.2% | [6] -2.6%

CCCCCCCCCCC1OCC(CC)([N+](=O)[O-])CO1 (stereo unspecified)
inactive: [1] 10.2% | [2] -27.9% | [3] 18.3% | [4] -46.4% | [5] 9.25% | [6] -10.6%

N#CC1=C(c2ccccc2)NN(Cc2ccccc2)C(c2ccc(Cl)cc2)CC1=O (stereo unspecified)
inactive: [1] 31.9% | [2] 7.25% | [3] 8.25% | [4] -44.1% | [5] 2.6% | [6] 30.6%

CC(O)C(O)C(O)C(O)C#N (stereo unspecified)
inactive: [1] 20.6% | [2] 18% | [3] 12.2% | [4] 11% | [5] 0.15% | [6] 10.1%

CCCCCCCCc1cc(CN(C)C)c(O)c(C(C)(C)CC(C)(C)C)c1
inactive: [1] -13.7% | [2] 2.35% | [3] 27.3% | [4] 16.7% | [5] 16% | [6] 8.3%

Nc1ncnc2c1ncn2C1OC(CSCc2ccc(Cl)cc2)C(O)C1O (stereo unspecified)
inactive: [1] 26.6% | [2] 10.8% | [3] 15.4% | [4] 10.6% | [5] 58.7% | [6] 22.2%

Nc1ncnc2c1ncn2CCCCC(=O)O
inactive: [1] -17.1% | [2] -12.2% | [3] -23.6% | [4] -2.1% | [5] -53% | [6] -15.3%

CN(CCN(C)C(=O)CCn1cc(F)c(=O)[nH]c1=O)C(=O)CCn1cc(F)c(=O)[nH]c1=O
inactive: [1] 26.1% | [2] 18.2% | [3] 50.4% | [4] 18.1% | [5] 3.05% | [6] 29.9%

COc1ccc(CC(=O)O)cc1OC
inactive: [1] 23.9% | [2] 0.55% | [3] 17.6% | [4] -24.4% | [5] -5.95% | [6] 23.9%

NC(Cc1c(F)c(F)c(F)c(F)c1F)C(=O)O (stereo unspecified)
inactive: [1] -2.6% | [2] 2.95% | [3] 11.2% | [4] -11.3% | [5] -12.1% | [6] -7.4%

O=C1OC(=O)c2c(Br)c(Br)c(Br)c(Br)c21
inactive: [1] 5.9% | [2] 8.65% | [3] -16.4% | [4] -8.9% | [5] -10.9% | [6] 2.7%

COC(=O)c1c(C(=O)c2ccccc2)nnn1-c1cccc(C(F)(F)F)c1
inactive: [1] -14.1% | [2] -32.7% | [3] -19% | [4] -3.85% | [5] -28.7% | [6] 0.35%

O=[N+]1C=CC(=NN=c2ccn([O-])cc2)C=C1
inactive: [1] 33.9% | [2] 15.5% | [3] 8.65% | [4] 14.6% | [5] 8% | [6] 26.9%

CC(=O)OCc1c(COC(C)=O)c(-c2ccc(Cl)c(Cl)c2)n2c1CCC2
inactive: [1] 14.8% | [2] -17.1% | [3] 3.2% | [4] 16.7% | [5] -21.3% | [6] 13.2%

CC(C(=O)c1ccc(Cl)cc1)C1=NC2NN(c3ccccc3)C(=O)C2=C1C(C)C(=O)c1ccc(Cl)cc1 (stereo unspecified)
inactive: [1] 10.5% | [2] -12.3% | [3] 6% | [4] -0.3% | [5] 1.8% | [6] 3.25%

COc1cc(/C=C/C=C2\CCC/C(=C\C=C\c3ccc(O)c(OC)c3)C2=O)ccc1O
inactive: [1] 14.4% | [2] -0.05% | [3] 11.2% | [4] 19.3% | [5] 10.8% | [6] 14.2%
